Measurements published in the supplement of paper PMC12669032.

Assays:
Assay in all cases: growth AUC relative to DMSO control (median of replicates) (fraction); higher = more growth (less inhibition), active = hit call of the paper
Details in all cases: 20 µM; 24 h;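 active = AUC reduced over 20% with Padj below 0.05 in at least 2 of 3 replicates; inactive = otherwise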
Akkermansia muciniphila = tested on: Akkermansia muciniphila
Outline: (§1)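 Each value is the median of three biological replicates, grown on separate days, of a gut bacterial monoculture incubated anaerobically at 37 °C in mGAM with 20 µM compound (1% DMSO). Cultures started at OD600 0.05 and were read at OD600 hourly for 24 h, with the minimum OD set to 0. Area under the growth curve was normalised to the plate median of solvent-only wells, or to row and column medians on the industrial chemical plate.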

Bacteroides caccae = tested on: Bacteroides caccae
Outline: as §1

Bacteroides clarus = tested on: Bacteroides clarus
Outline: as §1

Bacteroides dorei = tested on: Bacteroides dorei
Outline: as §1

Bacteroides stercoris = tested on: Bacteroides stercoris
Outline: as §1

[1] = tested on: Bacteroides thetaiotaomicron
Outline: as §1

Bacteroides uniformis = tested on: Bacteroides uniformis
Outline: as §1

[2] = tested on: Bifidobacterium longum subsp. longum
Outline: as §1

Clostridium difficile = tested on: Clostridium difficile
Outline: as §1

Collinsella aerofaciens = tested on: Collinsella aerofaciens
Outline: as §1

Coprococcus comes = tested on: Coprococcus comes
Outline: as §1

Escherichia coli ED1a = tested on: Escherichia coli ED1a
Outline: as §1

Escherichia coli IAI1 = tested on: Escherichia coli IAI1
Outline: as §1

Eubacterium rectale = tested on: Eubacterium rectale
Outline: as §1

[3] = tested on: Fusobacterium nucleatum subsp. animalis
Outline: as §1

Lactobacillus gasseri = tested on: Lactobacillus gasseri
Outline: as §1

Lactobacillus paracasei = tested on: Lactobacillus paracasei
Outline: as §1

Odoribacter splanchnicus = tested on: Odoribacter splanchnicus
Outline: as §1

[4] = tested on: Parabacteroides distasonis
Outline: as §1

Parabacteroides merdae = tested on: Parabacteroides merdae
Outline: as §1

Measured: growth AUC

CC(C)c1ccccc1
inactive: Akkermansia muciniphila 0.937 | Bacteroides caccae 1.02 | Bacteroides clarus 1.01 | Bacteroides dorei 1.02 | Bacteroides stercoris 1.02 | [1] 0.999 | Bacteroides uniformis 0.999 | [2] 0.947 | Clostridium difficile 1.02 | Collinsella aerofaciens 1.02 | Coprococcus comes 0.983 | Escherichia coli ED1a 0.987 | Escherichia coli IAI1 0.999 | Eubacterium rectale 0.968 | [3] 0.92 | Lactobacillus gasseri 1.17 | Lactobacillus paracasei 0.996 | Odoribacter splanchnicus 0.999 | [4] 1.04 | Parabacteroides merdae 1.02

Br[C@@H]1CC[C@H](Br)[C@H](Br)CC[C@@H](Br)[C@@H](Br)CC[C@H]1Br
active: Bacteroides stercoris 0.528 | Eubacterium rectale 0.773 | [4] 0.232 | Parabacteroides merdae 0.351
inactive: Akkermansia muciniphila 1 | Bacteroides caccae 1.01 | Bacteroides clarus 0.901 | Bacteroides dorei 0.999 | [1] 1.01 | Bacteroides uniformis 1.01 | [2] 0.919 | Clostridium difficile 1.02 | Collinsella aerofaciens 1 | Coprococcus comes 1.05 | Escherichia coli ED1a 0.985 | Escherichia coli IAI1 1 | [3] 0.974 | Lactobacillus gasseri 0.789 | Lactobacillus paracasei 0.976 | Odoribacter splanchnicus 1.08

O=[N+]([O-])c1ccc(Oc2c(Cl)cc(Cl)cc2Cl)cc1
inactive: Akkermansia muciniphila 0.832 | Bacteroides caccae 1.02 | Bacteroides clarus 0.907 | Bacteroides dorei 1.01 | Bacteroides stercoris 1.07 | [1] 0.971 | Bacteroides uniformis 0.914 | [2] 0.985 | Clostridium difficile 1.02 | Collinsella aerofaciens 0.935 | Coprococcus comes 0.95 | Escherichia coli ED1a 1.01 | Escherichia coli IAI1 1.03 | Eubacterium rectale 1.02 | [3] 1.05 | Lactobacillus gasseri 0.874 | Lactobacillus paracasei 1.05 | Odoribacter splanchnicus 1.03 | Parabacteroides merdae 0.899
active: [4] 0.623

CCOCN(C(=O)C(=O)O)c1c(C)cccc1CC
inactive: Akkermansia muciniphila 0.978 | Bacteroides caccae 1.01 | Bacteroides clarus 0.989 | Bacteroides dorei 1.02 | Bacteroides stercoris 1.02 | [1] 1.01 | Bacteroides uniformis 1.01 | [2] 1.01 | Clostridium difficile 0.986 | Collinsella aerofaciens 1.02 | Coprococcus comes 1.01 | Escherichia coli ED1a 1 | Escherichia coli IAI1 0.996 | Eubacterium rectale 0.989 | [3] 1.03 | Lactobacillus gasseri 0.989 | Lactobacillus paracasei 1.05 | Odoribacter splanchnicus 0.991 | [4] 1.02 | Parabacteroides merdae 1.01

CCc1cccc(C)c1NC(=O)CS(=O)(=O)[O-].[Na+]
inactive: Akkermansia muciniphila 0.926 | Bacteroides caccae 1.03 | Bacteroides clarus 0.962 | Bacteroides dorei 1.03 | Bacteroides stercoris 0.937 | [1] 1.01 | Bacteroides uniformis 0.991 | [2] 0.975 | Clostridium difficile 1.06 | Collinsella aerofaciens 1.11 | Coprococcus comes 0.996 | Escherichia coli ED1a 0.954 | Escherichia coli IAI1 0.983 | Eubacterium rectale 0.974 | [3] 0.945 | Lactobacillus gasseri 1.04 | Lactobacillus paracasei 0.949 | Odoribacter splanchnicus 1.01 | [4] 1.02 | Parabacteroides merdae 0.989

CC(=O)CC(c1ccccc1)c1c(O)c2ccccc2oc1=O (stereo not given)
inactive: Akkermansia muciniphila 0.913 | Bacteroides caccae 1.01 | Bacteroides clarus 0.93 | Bacteroides dorei 1.02 | Bacteroides stercoris 0.965 | [1] 0.952 | Bacteroides uniformis 0.952 | [2] 1 | Clostridium difficile 0.998 | Collinsella aerofaciens 0.966 | Coprococcus comes 1.01 | Escherichia coli ED1a 0.967 | Escherichia coli IAI1 0.982 | Eubacterium rectale 0.963 | [3] 1.02 | Lactobacillus gasseri 0.957 | Lactobacillus paracasei 0.943 | Odoribacter splanchnicus 0.927 | [4] 0.907 | Parabacteroides merdae 1.01

CC(=O)Nc1cc(NS(=O)(=O)C(F)(F)F)c(C)cc1C
inactive: Akkermansia muciniphila 0.856 | Bacteroides caccae 1.04 | Bacteroides clarus 0.973 | Bacteroides dorei 1.02 | Bacteroides stercoris 0.886 | [1] 1.01 | Bacteroides uniformis 1.02 | [2] 0.92 | Clostridium difficile 1.08 | Collinsella aerofaciens 1.06 | Coprococcus comes 0.977 | Escherichia coli ED1a 0.978 | Escherichia coli IAI1 0.976 | Eubacterium rectale 0.947 | [3] 0.983 | Lactobacillus gasseri 1.12 | Lactobacillus paracasei 0.563 | Odoribacter splanchnicus 1.03 | [4] 1.05 | Parabacteroides merdae 0.966

CCSC(=O)COc1ccc(Cl)cc1C
active: [1] 0.751
inactive: Akkermansia muciniphila 0.952 | Bacteroides caccae 0.977 | Bacteroides clarus 0.982 | Bacteroides dorei 0.905 | Bacteroides stercoris 0.997 | Bacteroides uniformis 1.03 | [2] 1.04 | Clostridium difficile 1.04 | Collinsella aerofaciens 0.966 | Coprococcus comes 0.981 | Escherichia coli ED1a 0.973 | Escherichia coli IAI1 0.986 | Eubacterium rectale 1.03 | [3] 1 | Lactobacillus gasseri 0.874 | Lactobacillus paracasei 1.08 | Odoribacter splanchnicus 0.901 | [4] 1.05 | Parabacteroides merdae 0.992

O=C(NC(=O)c1c(F)cccc1F)Nc1cc(C(F)(F)F)cc(C(F)(F)F)c1Cl
inactive: Akkermansia muciniphila 0.695 | Bacteroides caccae 0.852 | Bacteroides clarus 0.867 | Bacteroides dorei 0.982 | Bacteroides stercoris 0.849 | [1] 0.96 | Bacteroides uniformis 0.96 | [2] 0.819 | Clostridium difficile 1.02 | Collinsella aerofaciens 1.02 | Coprococcus comes 0.932 | Escherichia coli ED1a 0.949 | Escherichia coli IAI1 0.971 | Eubacterium rectale 0.941 | [3] 0.989 | Lactobacillus gasseri 1.33 | Lactobacillus paracasei 0.861 | Odoribacter splanchnicus 0.936 | [4] 0.948 | Parabacteroides merdae 0.951

FC(F)(F)/N=C1\SC(=Nc2ccccc2)N(c2ccccc2)\C1=N\C(F)(F)F
inactive: Akkermansia muciniphila 0.949 | Bacteroides caccae 0.933 | Bacteroides clarus 0.96 | Bacteroides dorei 0.947 | Bacteroides stercoris 0.925 | [1] 1.01 | Bacteroides uniformis 0.924 | [2] 1.03 | Clostridium difficile 0.984 | Collinsella aerofaciens 0.907 | Coprococcus comes 0.983 | Escherichia coli ED1a 0.962 | Escherichia coli IAI1 0.96 | Eubacterium rectale 1.3 | [3] 0.653 | Lactobacillus gasseri 0.903 | Lactobacillus paracasei 1.09 | Odoribacter splanchnicus 1.13 | [4] 0.949 | Parabacteroides merdae 0.908

COC(=O)Nc1ccc(Cl)c(Cl)c1
inactive: Akkermansia muciniphila 0.817 | Bacteroides caccae 0.99 | Bacteroides clarus 0.96 | Bacteroides dorei 0.969 | Bacteroides stercoris 0.95 | [1] 0.966 | Bacteroides uniformis 0.966 | [2] 0.84 | Clostridium difficile 0.978 | Collinsella aerofaciens 1.02 | Coprococcus comes 0.987 | Escherichia coli ED1a 0.999 | Escherichia coli IAI1 0.939 | Eubacterium rectale 0.973 | [3] 0.926 | Lactobacillus gasseri 1.15 | Lactobacillus paracasei 1.08 | Odoribacter splanchnicus 0.974 | [4] 0.986 | Parabacteroides merdae 0.956

CCOC(=O)/C(Cl)=C/c1cc(N2C(=O)C3=C(CCCC3)C2=O)ccc1Cl
inactive: Akkermansia muciniphila 0.947 | Bacteroides caccae 0.97 | Bacteroides clarus 0.934 | Bacteroides dorei 0.99 | Bacteroides stercoris 0.834 | [1] 0.924 | Bacteroides uniformis 0.937 | [2] 0.912 | Clostridium difficile 1.03 | Collinsella aerofaciens 1.03 | Coprococcus comes 0.97 | Escherichia coli ED1a 1 | Escherichia coli IAI1 1.02 | Eubacterium rectale 0.951 | [3] 0.954 | Lactobacillus gasseri 1.1 | Lactobacillus paracasei 0.473 | Odoribacter splanchnicus 1.1 | [4] 0.971 | Parabacteroides merdae 0.948

CC1COc2ccccc2N1C(=O)C(Cl)Cl (stereo not given)
inactive: Akkermansia muciniphila 0.721 | Bacteroides caccae 0.953 | Bacteroides clarus 0.958 | Bacteroides dorei 0.876 | Bacteroides stercoris 0.945 | [1] 0.903 | Bacteroides uniformis 0.985 | [2] 1.03 | Clostridium difficile 0.875 | Collinsella aerofaciens 0.89 | Coprococcus comes 0.887 | Escherichia coli ED1a 0.985 | Escherichia coli IAI1 0.973 | Eubacterium rectale 0.989 | [3] 0.688 | Lactobacillus gasseri 0.903 | Lactobacillus paracasei 1.11 | Odoribacter splanchnicus 0.979 | [4] 0.931 | Parabacteroides merdae 0.95

COCCCNc1nc(NC(C)C)nc(SC)n1
inactive: Akkermansia muciniphila 0.847 | Bacteroides caccae 0.981 | Bacteroides clarus 0.976 | Bacteroides dorei 0.989 | Bacteroides stercoris 0.977 | [1] 0.957 | Bacteroides uniformis 0.982 | [2] 0.985 | Clostridium difficile 0.963 | Collinsella aerofaciens 0.993 | Coprococcus comes 0.963 | Escherichia coli ED1a 1.01 | Escherichia coli IAI1 0.986 | Eubacterium rectale 0.914 | [3] 0.904 | Lactobacillus gasseri 1.04 | Lactobacillus paracasei 0.943 | Odoribacter splanchnicus 0.954 | [4] 1.01 | Parabacteroides merdae 0.992

O=[N+]([O-])c1ccc(O)cc1
inactive: Akkermansia muciniphila 1.02 | Bacteroides caccae 1.01 | Bacteroides clarus 0.994 | Bacteroides dorei 1.01 | Bacteroides stercoris 1.11 | [1] 1.02 | Bacteroides uniformis 1.01 | [2] 0.96 | Clostridium difficile 1.02 | Collinsella aerofaciens 1.05 | Coprococcus comes 0.973 | Escherichia coli ED1a 1.01 | Escherichia coli IAI1 0.994 | Eubacterium rectale 0.994 | [3] 0.979 | Lactobacillus gasseri 0.985 | Lactobacillus paracasei 0.987 | Odoribacter splanchnicus 1.01 | [4] 0.99 | Parabacteroides merdae 0.99

CN(C)C=O
inactive: Akkermansia muciniphila 1.08 | Bacteroides caccae 0.991 | Bacteroides clarus 1.05 | Bacteroides dorei 0.936 | Bacteroides stercoris 1.05 | [1] 1.01 | Bacteroides uniformis 1.05 | [2] 1.13 | Clostridium difficile 0.999 | Collinsella aerofaciens 1.01 | Coprococcus comes 1.04 | Escherichia coli ED1a 1.03 | Escherichia coli IAI1 1.03 | Eubacterium rectale 0.998 | [3] 1.11 | Lactobacillus gasseri 1.01 | Lactobacillus paracasei 1.03 | Odoribacter splanchnicus 1.05 | [4] 0.998 | Parabacteroides merdae 1.02
